PubChem BioAssay (EPA / NIEHS)
Several values for one entry are separate records, joined by “and”; a condition that tells them apart may be missing. Identical values can stand only once. Inconclusive results are not listed. Some structures have more than one record in an assay (separate samples or runs), and their calls can disagree. Activity calls are given as the source filed them. How the source made its calls, unless noted: active means hit-call score of the fitted dose curve at least 0.9, where 1 is the maximum; inconclusive means response in the unintended direction; inactive means score below 0.9.

Columns and labels:
[1] = read-out: X-box binding protein 1 (XBP1), XBP1 (gene 7494); assay: LTEA_HepaRG_XBP1: Life Technologies and Expression Analysis (LTEA) Assay for X-box binding protein 1 (XBP1) using HepaRG (AID 2283540; active means hit-call score of the fitted dose curve at least 0.9, where 1 is the maximum; inactive means score below 0.9); settings: mRNA level, 48 h; actives raise or lower the signal
Outline: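 Differentiated human HepaRG cells in serum-free induction medium were exposed in duplicate for 48 h to eight half-log concentrations up to 100 uM in 0.5% DMSO. XBP1 mRNA was quantified by qRT-PCR, normalised to ACTB, GAPDH and POLR2A, with bidirectional fitting against DMSO.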

[2] = LTEA_HepaRG_LDH_cytotoxicity: Cytotoxicity Assessment in the Life Technologies and Expression Analysis (LTEA) Assay (AID 2283563);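 on AC50: LDH activity released into spent culture medium as a marker of cell death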
Outline: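 Differentiated human HepaRG cells, plated 48 h beforehand, were switched to serum-free induction medium and exposed for 48 h to eight half-log concentrations (top 100 uM) in 0.5% DMSO. LDH was measured in spent medium; activity was fitted relative to DMSO vehicle.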

[3] = ATG_XTT_Cytotoxicity: Cytotoxicity Assessment in the Attagene TRANS-FACTORIAL HepG2 Assay (AID 2283584);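 on AC50: cells exposed to compound for 24 h before reading; active means loss of viability signal versus DMSO baseline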
Outline: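 HepG2 human liver cells, transiently transfected with multiple GAL4-UAS reporter units, were dosed and read at 24 h by XTT as cell number. Loss of signal was fitted relative to DMSO negative control baseline.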

[4] = biological target: Cellular tumor antigen p53 (Homo sapiens) (UniProt P04637); assay: TOX21_p53_BLA_p2_ratio: Tox21 HCT-116 p53 Agonism Beta-lactamase Assay, Ratio, Phase 2 (AID 2283592)
Outline: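 Ratio endpoint: beta-lactamase cleavage of CCF4-AM, blue (460 nm) over green (530 nm). HCT116 reporter line; 16 h treatment, 37C; substrate 2 h RT.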

[5] = TOX21_p53_BLA_p3_viability: Viability Assessment in the Tox21 HCT-116 p53 Agonism Beta-lactamase Assay, Phase 3 (AID 2283593);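 further: cells exposed to compound for 16 h before reading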
Outline: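 Cellular ATP was quantified by CellTiter-Glo luminescence, read after 30 min at room temperature. Beforehand, HCT116 cells (4000/well) received compound 5 h post-seeding, 217-fold diluted from DMSO, then incubated 16 h at 37C.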

[6] = biological target: Cellular tumor antigen p53 (Homo sapiens) (UniProt P04637); assay: TOX21_p53_BLA_p5_ratio: Tox21 HCT-116 p53 Agonism Beta-lactamase Assay, Ratio, Phase 5 (AID 2283599)
Outline: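 Beta-lactamase reporter ratio (blue 460 nm over green 530 nm, 405 nm excitation) after 2 h CCF4-AM loading, in HCT-116 cells exposed 16 h at 37 C to compounds pinned at 217-fold dilution. Increases relative to DMSO baseline scored.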

[7] = TOX21_p53_BLA_p5_viability: Viability Assessment in the Tox21 HCT-116 p53 Agonism Beta-lactamase Assay, Phase 5 (AID 2283600)
Outline: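 Luciferase-coupled ATP quantitation of cells treated for 16 h (37C, 5% CO2) with test chemicals delivered in DMSO via a 217-fold dilution; 4000 cells/well; reagent incubated 30 min at room temperature before luminescence reading.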

[8] = biological target: Cellular tumor antigen p53 (Homo sapiens) (UniProt P04637); assay: TOX21_p53_BLA_p4_ratio: Tox21 HCT-116 p53 Agonism Beta-lactamase Assay, Ratio, Phase 4 (AID 2283601)
Outline: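 Signal is the blue/green (460nm/530nm) ratio of cleaved versus uncleaved CCF4-AM substrate, read after 2 h substrate loading. Cells were HCT116 carrying the p53-responsive beta-lactamase reporter, dosed 16 h at 37C, 5% CO2; CellTiter-Glo measured in parallel.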

[9] = Tanguay_ZF_120hpf_MORT_legacy: (Legacy) Oregon State University Tanguay Lab 120 Hour Post-fertilization zebrafish Assay for Mortality (AID 2283633);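 on AC50: fitted as increase in binary mortality versus DMSO negative control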
Outline: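 Dechorionated Tropical 5D wild-type zebrafish embryos, one per well from 6 hpf, were statically exposed at 28C in the dark until 120 hpf (0.64% DMSO final). Mortality was scored as present/absent by brightfield microscopy, fitted positively versus DMSO.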

[10] = Tanguay_ZF_120hpf_YSE_legacy: (Legacy) Oregon State University Tanguay Lab 120 Hour Post-fertilization zebrafish Assay for Yolk Sac Edema (AID 2283634)
Outline: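 Tropical 5D wild-type embryos, dechorionated with pronase at 4 hpf, were exposed singly from 6 hpf to 120 hpf under static, sealed, dark conditions at 28C with 0.64% DMSO final. Yolk sac edema was scored present/absent by brightfield microscopy.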

[11] = Tanguay_ZF_120hpf_AXIS_legacy: (Legacy) Oregon State University Tanguay Lab 120 Hour Post-fertilization zebrafish Assay for Body Axis Malformation (AID 2283635)
Outline: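 Tropical 5D wild-type zebrafish embryos, dechorionated with pronase at 4 hpf, were placed singly in wells at 6 hpf and exposed statically to test chemical (0.64% DMSO final) at 28C until 120 hpf, then scored by brightfield for body axis defects.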

[12] = Tanguay_ZF_120hpf_EYE_legacy: (Legacy) Oregon State University Tanguay Lab 120 Hour Post-fertilization zebrafish Assay for Eye Malformation (AID 2283636);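 further: binary presence or absence of eye malformation scored by brightfield in 120 hpf larvae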
Outline: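 Binary brightfield scoring of eye defects at 120 hpf after static exposure from 6 hpf of single pronase-dechorionated wild-type embryos (28C, 0.64% DMSO). Non-mortality endpoints omitted where embryos died; fit vs DMSO.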

[13] = Tanguay_ZF_120hpf_SNOU_legacy: (Legacy) Oregon State University Tanguay Lab 120 Hour Post-fertilization zebrafish Assay for Snout Malformation (AID 2283637)
Outline: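 Binary snout-malformation call at 120 hpf in wild-type 5D embryos, chorion removed by pronase, under static exposure from 6 hpf at 28C (0.64% DMSO). Embryos dying by 24 or 120 hpf excluded.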

[14] = Tanguay_ZF_120hpf_OTIC_legacy: (Legacy) Oregon State University Tanguay Lab 120 Hour Post-fertilization zebrafish Assay for Otic Vesicle Malformation (AID 2283639)
Outline: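 Statically exposed wild-type 5D zebrafish embryos, kept sealed and dark at 28C through 120 hours post fertilization, were examined by brightfield microscopy for otic vesicle defects. Responses were recorded as present or absent and analysed relative to DMSO.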

[15] = Tanguay_ZF_120hpf_PE_legacy: (Legacy) Oregon State University Tanguay Lab 120 Hour Post-fertilization zebrafish Assay for Pericardial Edema (AID 2283640)
Outline: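 Tropical 5D wild-type zebrafish embryos were exposed statically to 120 hpf at 28C, sealed and foil-covered, in 0.64% DMSO final. Pericardial edema was scored present/absent by brightfield microscopy; dead embryos were not scored.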

[16] = Tanguay_ZF_120hpf_BRAI_legacy: (Legacy) Oregon State University Tanguay Lab 120 Hour Post-fertilization zebrafish Assay for Brain Malformation (AID 2283641)
Outline: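 Tropical 5D wild-type zebrafish embryos were exposed statically in sealed, foil-covered plates at 28C until 120 hpf, with 0.64% (vol/vol) final DMSO. Brain malformation was scored present/absent by brightfield microscopy, relative to DMSO baseline.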

[17] = Tanguay_ZF_120hpf_SOMI_legacy: (Legacy) Oregon State University Tanguay Lab 120 Hour Post-fertilization zebrafish Assay for Somite Malformation (AID 2283647)
Outline: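 Tropical 5D wild-type zebrafish embryos, dechorionated with pronase at 4 hpf, were placed singly at 6 hpf and statically exposed until 120 hpf at 28C in 0.64% DMSO. Somite malformation was scored present/absent by brightfield microscopy versus DMSO.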

[18] = TOX21_p53_BLA_p2_viability: Viability Assessment in the Tox21 HCT-116 p53 Agonism Beta-lactamase Assay, Phase 2 (AID 2283591);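 further: compound exposure lasted 16 h at 37 °C; actives lower the ATP signal meaning cytotoxicity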
Outline: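 Cytotoxicity readout: CellTiter-Glo ATP luminescence, 30 min at room temperature, after the beta-lactamase read. Cells were HCT116 exposed 16 h at 37C to compounds pin-transferred at 217-fold dilution from DMSO stocks.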

[19] = biological target: Cellular tumor antigen p53 (Homo sapiens) (UniProt P04637); assay: TOX21_p53_BLA_p3_ratio: Tox21 HCT-116 p53 Agonism Beta-lactamase Assay, Ratio, Phase 3 (AID 2283596)
Outline: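 Cells were seeded at 4000/well, rested 5 h at 37C, then dosed with DMSO compound solutions (217-fold dilution) for 16 h. CCF4-AM substrate was loaded for 2 h at room temperature, and the 460/530 nm emission ratio was fitted for gain of signal versus DMSO.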

[20] = TOX21_p53_BLA_p4_viability: Viability Assessment in the Tox21 HCT-116 p53 Agonism Beta-lactamase Assay, Phase 4 (AID 2283597);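 further: hits lower the luminescence signal meaning cytotoxicity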
Outline: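 Cytotoxicity was inferred from loss of CellTiter-Glo luminescence. HCT116 cells had been dosed with compounds after 5 h plating, incubated 16 h at 37C and 5% CO2, and exposed to the CCF4-AM substrate for 2 h.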

Measured: AC50

Cellular tumor antigen p53 (Homo sapiens), sequence (P04637 whole entry, looked up): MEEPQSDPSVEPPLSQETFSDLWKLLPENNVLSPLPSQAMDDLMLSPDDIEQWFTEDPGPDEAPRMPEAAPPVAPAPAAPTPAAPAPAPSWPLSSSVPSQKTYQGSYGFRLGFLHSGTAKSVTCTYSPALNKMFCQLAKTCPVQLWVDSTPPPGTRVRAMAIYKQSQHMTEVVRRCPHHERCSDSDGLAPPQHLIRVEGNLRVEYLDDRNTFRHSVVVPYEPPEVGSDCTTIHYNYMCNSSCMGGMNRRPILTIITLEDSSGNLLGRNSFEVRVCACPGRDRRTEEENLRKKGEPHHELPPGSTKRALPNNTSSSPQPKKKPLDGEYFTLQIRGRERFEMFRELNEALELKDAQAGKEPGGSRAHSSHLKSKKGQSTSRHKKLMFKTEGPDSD

CCOP(=S)(OCC)SCSP(=S)(OCC)OCC
inactive: [2] | [3] | [4] | [5] | [6] | [7] | [8] | [9] | [10] | [11] | [12] | [13] | [14] | [15] | [16] | [17]
active: [1] 0.245 µM

C[C@]12CC[C@H](O)CC1=CC[C@@H]1[C@@H]2CC[C@]2(C)C(=O)CC[C@@H]12
inactive: [3]

ClC1(Cl)C2(Cl)C3(Cl)C4(Cl)C(Cl)(Cl)C5(Cl)C3(Cl)C1(Cl)C5(Cl)C24Cl (stereo not drawn)
inactive: [1] | [2] | [3] | [4] | [5] | [7] | [8] | [9] | [10] | [11] | [12] | [13] | [14] | [15] | [16] | [17]

ClC1=C(Cl)[C@]2(Cl)[C@@H]3[C@@H](Cl)[C@@H](Cl)C[C@@H]3[C@@]1(Cl)C2(Cl)Cl
inactive: [3]

CC(C)(C)c1cc(O)ccc1O
inactive: [1] | [2] | [3] | [18] | [4] | [5] | [19] | [20] | [6] | [7] | [10] | [11] | [12] | [13] | [14] | [15] | [16] | [17]
active: [9] 32 µM

C=CC(=O)OCCCCCC(C)C
inactive: [1] | [2] | [18] | [5] | [19] | [20] | [6] | [7] | [9] | [10] | [11] | [12] | [13] | [14] | [15] | [16] | [17]

Oc1c(I)cc(I)cc1I
inactive: [3]

O=[N+]([O-])c1ccc(O)c([N+](=O)[O-])c1
inactive: [3] | [18] | [5] | [19] | [20] | [6] | [7] | [8] | [10] | [12] | [13] | [14] | [15] | [16]
active: [1] 13.2 µM | [2] 88.5 µM | [4] 69 µM and 63.7 µM | [19] 78.5 µM | [6] 79.2 µM | [9] 26.4 µM

CC(C)(OO)c1ccccc1
inactive: [1] | [2] | [3] | [18] | [4] | [5] | [19] | [6] | [8] | [9] | [10] | [11] | [12] | [13] | [14] | [15] | [17]

C=C(C)C(=O)[O][Sn]([CH2]CCC)([CH2]CCC)[CH2]CCC
inactive: [1] | [10] | [11] | [12] | [13] | [14] | [15] | [16] | [17]
active: [2] 4.2 µM | [3] 2.32 µM | [18] 1.88 µM | [4] 41.1 µM | [5] 1.18 µM | [19] 17.5 µM | [6] 35.9 µM | [7] 1.74 µM | [8] 28.7 µM | [9] 1.77 µM

CC(C)(c1ccccc1)c1ccc(O)c(C(C)(C)c2ccccc2)c1
inactive: [1] | [9] | [10] | [12] | [13] | [14] | [15] | [16]
active: [2] 72.2 µM | [18] 11.4 µM and 20.3 µM | [4] 43.2 µM and 46.9 µM | [5] 40.5 µM and 53.8 µM | [19] 80.6 µM and 83.7 µM | [20] 12.1 µM and 16.6 µM | [6] 73.6 µM and 51.9 µM | [7] 39.1 µM and 24.3 µM | [8] 37.5 µM and 29 µM

CC(=O)[O][Hg][c]1ccccc1
inactive: [10] | [11] | [12] | [13] | [14] | [15] | [16] | [17]
active: [1] 11.6 µM | [2] 0.688 µM | [3] 8.24 µM | [18] 2.74 µM and 2.65 µM and 3.55 µM | [4] 4.84 µM and 12.5 µM and 8.1 µM | [5] 254 nM and 422 nM and 682 nM | [19] 1.46 µM and 1.07 µM and 1.23 µM | [20] 3.63 µM and 4.05 µM and 3.54 µM | [6] 2.9 µM and 2.82 µM and 4.64 µM | [7] 1.5 µM and 1.56 µM and 2.25 µM | [8] 7.28 µM and 2.97 µM and 7.86 µM | [9] 0.179 µM

Clc1nc(Cl)nc(Cl)n1
inactive: [3] | [18] | [4] | [5] | [19] | [6] | [7] | [8]

COC(=O)c1sccc1S(=O)(=O)NC(=O)Nc1nc(C)nc(OC)n1
inactive: [3] | [18] | [4] | [5] | [19] | [20] | [6] | [7] | [8]

CNC
inactive: [3] | [18] | [4] | [5] | [19] | [20] | [6] | [7] | [8]

CCC[CH2][Sn]([CH2]CCC)([CH2]CCC)[O]C(=O)c1ccccc1
active: [3] 0.906 µM | [18] 0.93 µM | [4] 23.9 µM | [5] 2.09 µM | [19] 24.4 µM | [20] 953 nM | [6] 24.7 µM | [7] 1.77 µM | [8] 27.2 µM

Oc1ccc(-c2ccccc2)cc1
inactive: [3] | [18] | [4] | [5] | [19] | [6] | [7] | [8]
